# G9a block – inhibitors of human histone lysine methyltransferase G9a | Q96KQ7 | G9a H3K9 monomethylation, AlphaScreen, 2 h | Potency, µM (highest dose often 102 µM), inactives show at the highest dose activity, negative = inhibition, usual class: inhibitors | actives 8.8% (n = 350,000); also: potency is read from the fitted curve at half-maximal effect; nearly all actives have a fitted effect of over 75% in size
#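 Readings reflect AlphaScreen signal from monomethyl-H3K9 antibody detection. HMT at 20 nM; substrate b-H3K9 500 nM; cofactor SAM 20 uM; 2 h RT reaction; compounds tested as titrations in qHTS with 15 min preincubation.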
# PLK1 PBD block – inhibitors of human PLK1 polo-box domain binding | P53350 | Plk1 PBD binding of FITC phosphopeptide, fluorescence polarization | Potency, µM, inactives show max response, negative = inhibition, hits mostly inhibitors | actives 2.8% (n = 360,000); also: potency is read from the fitted curve at half-maximal effect; series mostly up to about 57 µM; nearly all actives have a fitted effect of over 65% in size
# Sfp PPTase inh – inhibitors of Bacillus subtilis Sfp phosphopantetheinyl transferase | Q9F4F7 | Biochemical Sfp PPTase activity, qHTS | Potency, µM, without a hit: largest response in the series, negative = inhibition, usual class: inhibitors | actives 3.5% (n = 310,000);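 also: the enzyme is Sfp with the accession as filed and its product quenches rhodamine fluorescence; potency is read from the fitted curve at half-maximal effect; 0% = enzyme reaction without inhibitor and -100% = no enzyme wells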
#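 Buffer: 50 mM Hepes-Na pH 7.6, 10 mM MgCl2, 0.01% Nonidet P-40, 0.01% BSA. Enzyme 15 nM, pre-exposed to compound 15 min; substrates then added and fluorescence change tracked over 30 min.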
# CCT chaperon mod – modulators of cytosolic chaperonin (CCT/TRiC) activity. purified chaperonin ATPase assay, HTRF ADP detection, 30 min. activity change, % (test concentration not listed), hits read low. actives 0.3% (n = 360,000); in the data active = activity change below about -30%
#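 We incubate TRiC, 40 or 20 nM final, with library compounds at 76 uM and 10 uM ATP for 30 min at 37 °C. ADP formed is detected with Transcreener HTRF reagents after 30 min at room temperature.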
# VDR inhibitor – blocks the human vitamin D receptor | VDR-SRC2-3 peptide fluorescence polarization, 2 h | Potency, µM, for inactives: max response, negative = inhibition, most hits filed as inhibitors | actives 0.93% (n = 400,000) | AID 504847; also: potency is read from the fitted curve at half-maximal effect
# Target sequence (P11473 whole entry, looked up): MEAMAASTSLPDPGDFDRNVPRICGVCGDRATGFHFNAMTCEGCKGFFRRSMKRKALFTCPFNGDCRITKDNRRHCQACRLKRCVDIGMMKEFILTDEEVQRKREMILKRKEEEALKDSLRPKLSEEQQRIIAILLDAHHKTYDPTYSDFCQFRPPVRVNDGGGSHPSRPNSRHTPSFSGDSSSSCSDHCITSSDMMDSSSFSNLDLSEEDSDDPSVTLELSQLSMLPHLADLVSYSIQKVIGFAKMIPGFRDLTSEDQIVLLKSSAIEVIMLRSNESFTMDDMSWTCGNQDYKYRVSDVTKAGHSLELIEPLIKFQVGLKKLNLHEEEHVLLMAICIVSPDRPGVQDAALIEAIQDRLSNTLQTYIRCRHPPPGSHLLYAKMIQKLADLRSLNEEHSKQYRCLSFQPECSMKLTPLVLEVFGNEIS
#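 VDR–SRC2-3 interaction, FP format. Cmpds 23 nl via pintool, brief spin, 2 h ambient incubation.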
# MmCpn inh – blocks the Methanococcus maripaludis chaperonin Mm-Cpn. purified Mm-Cpn ATPase, ADP Transcreener TR-FRET. Potency, µM (titrated, usually from 76.9 µM), for the others: top-dose activity, negative = inhibition, most hits filed as inhibitors. actives 0.031% (n = 330,000). AID 504842; also: potency is read from the fitted curve at half-maximal effect; nearly all actives have a fitted effect of over 80% in size
#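 Purified archaeal chaperonin (25 nM final) was preincubated with compound for 10 min at 37°C, then ATP (10 uM final) was added for 30 min at 37°C in Tris pH 7.4/KCl/MgCl2/DTT buffer. ADP was quantified by HTRF Transcreener TR-FRET.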
# Active calls of the source: *; ? = inconclusive; . = no result shown; [ ] = remark or other dose. A selection: hits, their analogues and other compounds. The true share with any hit is near 10%. Unless noted, calls follow the shape of the dose curve; as a rule, active = well fitted curve in the direction sought with a large enough effect; inconclusive = small, poorly fitted or top-dose-only effect, or another doubt; inactive = no such curve, though single readings can be large; an effect the other way counts as inactive or inconclusive. Unless noted, % is scaled to controls: 0 for no effect and ±100 for the full control effect.
SMILES,G9a block,PLK1 PBD block,Sfp PPTase inh,CCT chaperon mod,VDR inhibitor,MmCpn inh
O=C(CSc1nc2ccccc2s1)NCC1CCCO1 (stereo not given),.,?,-16%,-2,-19%,2%
CCOC(=O)c1sc(NC(=S)NC(=O)c2ccccc2)c(C(=O)OCC)c1C,17%[59 µM],4%,-4%,0,-22%,1%
N[C@@H](Cn1cc(F)c(=O)[nH]c1=O)C(=O)O,.,.,56µM*,.,0%,.
CC(=O)Nc1ccc(SCCN2CCN(CCc3ccccc3)CCC2=O)cc1,.,.,50µM*,.,18µM*,.
Clc1cccc(Cl)c1CNc1ccc(N2CCCC2)cc1,1.8µM*,?,?,1,?,-4%
O=C(Cc1ccccc1)Nc1nc(=O)c2ccccc2s1,25µM*,-21%,?,2,-6%,-5%
O=[N+]([O-])c1ccc(N2CCN(Cc3ccncc3)CC2)cc1,32µM*,4%,-24%,1,-22%,-2%
O=C(CC1C(=O)NCCN1Cc1cccc(Oc2ccccc2)c1)NCCc1cnccn1 (stereo not given),.,-22%,-10%,3,-2%,-5%
Cc1ccccc1CNC(=O)c1ccc2[nH]c(C)c(C)c2c1,?,.,.,.,6%,.
C[C@H](CO)N1C[C@H](C)[C@@H](CN(C)CC2CCCCC2)Oc2c(NC(=O)Cc3ccccc3)cccc2C1=O,.,19µM*,.,-5,?,0%
CCOC(=O)C1=NNC2(CC(=O)N(c3cc(C)cc(C)c3)C2=O)C1 (stereo not given),-44%,-22%,2%,-3,11%,2%
COc1ccc(CN2CC(=O)N(c3cc(Cl)ccc3C)C2=S)cc1OC,71µM*,-25%,-8%,-1,-10%,-1%
COc1ccc(N2CCC(CNC(=S)Nc3ccc(C)cc3C)C2)cc1 (stereo not given),?,?,50µM*,0,-12%,-1%
O=C(Nc1cccnc1)Nc1cc(Cl)cc(Cl)c1,79µM*,0%,?,-2,-3%,3%
S=c1[nH]nc(-c2ccc(Br)cc2)n1Cc1ccccc1,10µM*,12µM*,11%,-3,?,?
COc1ccccc1N1CCN(C(CNC(=O)C(=O)NCc2ccc(F)cc2)c2cccnc2)CC1 (stereo not given),-41%[59 µM],.,.,.,12%,.
COc1cc(OC)c(N(C)C(=O)Cn2ncc3c(=O)oc4ccccc4c32)cc1Cl,4%[59 µM],.,.,.,-3%,.
CC1CCCCN1S(=O)(=O)c1ccc(C(=O)N2CCOCC2)cc1 (stereo not given),56µM*,0%,18%,1,-2%,1%
C=CCOC(=O)C1=C(C)NC(SC)=C(C#N)C1c1ccc(OCC)cc1 (stereo not given),-21%,6%,21%,3,8%,1%
Cc1cccc(-n2cnc(C(=O)NC3CCCCCC3)c2)n1,0%,24µM*,17%,-2,-2%,-1%
N#Cc1c(NC(=S)NC(=O)c2ccccc2)sc2c1CCN(CCc1ccccc1)C2,40µM*,.,56µM*,.,.,-10%
C1CCc2c(nnc3c2-c2nonc2CC3)C1,32µM*,-4%,-4%,-5,-9%,-1%
CCOC(=O)c1c(C)[nH]c(C)c1S(=O)(=O)NCC(=O)N(C)c1ccc(C)c(C)c1,2%[59 µM],.,.,.,-1%,.
O=C(NNC(=S)NC1CCCCC1)c1sc2ccccc2c1Cl,-27%[59 µM],21µM*,-4%,-2,-20%,0%
O=C(c1ccc(-c2ccccc2Cl)o1)N1CCCCCCC1,.,-1%,.,-1,-17%,.
COc1ccccc1CNC(=O)C1CCN(S(=O)(=O)c2c(C)noc2/C=C/c2cccs2)CC1,-32%[59 µM],.,.,.,-21%,.
COc1ccc(C2=NOC(C(=O)NCc3ccccn3)C2)cc1 (stereo not given),-1%[59 µM],27µM*,14%,1,-5%,1%
CCCn1c(=O)sc2cc(NC(=O)COc3ccc(Cl)cc3)ccc21,-3%[59 µM],.,.,.,-5%,.
O=C(O)CC1Sc2nc3ccccc3n2C1=O (stereo not given),45µM*,2%,4%,-1,-8%,-1%
COc1ccc(CN2CC(=O)N(c3ccc(C)cc3C)C2=S)cc1OC,?,?,-19%,2,4%,1%

# Screening results (PubChem BioAssay)
